We go through 5 compounds from PubChem BioAssay.

For one test, the target named is Albumin (Bos taurus) (UniProt P02769). The experiment in a line: compounds binding labelled BSA control protein – biochemical, small-molecule microarray, Alexa647 label, 635/667 nm fluorescence, artefact control for SMM control protein annotation, profiling panel (AID 1118).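 Further: score merges 667 nm emission intensity and signal-to-noise per printed compound spot.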 As to conditions: BSA-A647 binding, fluorescence 635 nm, higher = more signal.
The nature of test [1]: probe aXIP binding to arrayed compounds – biochemical, NeuroSMM set, 635/667 nm fluorescence, primary screen (AID 1119).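 Further: probe is the protein aXip251-270 applied at 1 µg/mL to compound-printed slides; binding of probe to printed compounds measured as 667 nm fluorescence plus signal to noise.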 Particulars: small-molecule microarray, higher = more signal, called active from +8 up or from −8 down.
The nature of test [2]: probe aNOTCH3 binding on compound microarray – biochemical, small-molecule microarray, 635/667 nm fluorescence, primary screen (AID 1120).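 Further: probe is a biotin-tagged antibody raised against NOTCH3 rather than NOTCH3 protein; score merges spot fluorescence near 667 nm with spot signal to noise.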 As to conditions: higher = more signal.
The nature of test [3]: probe aNOTCH2 binding on compound microarray – biochemical, small-molecule microarray, 635/667 nm fluorescence, primary screen (AID 1121).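 Further: score merges feature fluorescence read at 667 nm with its signal to noise.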 Particulars: higher = more signal.
Test [4] concerns the target Carbonic anhydrase 2 (Homo sapiens) (UniProt P00918). The experiment in a line: compounds binding carbonic anhydrase 2 – biochemical, small-molecule microarray, Alexa647-labelled CAII, profiling panel (AID 1122). As to conditions: CAII-A647 binding fluorescence, higher = more signal.
Test [5] can be described thus: COS7 lysate on small-molecule microarray, probe aHis, 635 nm (AID 1123).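 Further: z-score combines 667nm fluorescence intensity with signal-to-noise per printed compound spot.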 Particulars: COS7 cell lysate, fluorescence, higher = more signal.
A short description of test [6]: probe aLAP1 signal on lysate-treated microarray – cell lysate, small-molecule microarray, COS7 lysate, primary screen (AID 1124).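 Further: lysate comes from COS7 cells expressing LAP1 and is applied at 0.3 µg/mL; score merges spot fluorescence near 667 nm with signal-to-noise over triplicate slides.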 As to conditions: probe aLAP1, fluorescence, higher = more signal.
The test system of the next test is Sam68 (KHDRBS1). The experiment in a line: compounds binding KHDRBS1 protein – biochemical, small-molecule microarray, 635 nm fluorescence, primary screen (AID 1125).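 Further: score merges 667 nm channel intensity with signal to noise over triplicate slides.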 Particulars: higher = more signal.
In test [7] the test system is Chordin-like protein 2 (CHRDL2). The experiment in a line: compounds binding chordin-like 2 – biochemical, small-molecule microarray, 635 nm fluorescence, primary screen (AID 1126).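 Further: printed compound slides probed with Chrdl2 protein at 4 µg/mL for 1 h at 4 C; score merges 667 nm emission intensity with signal to noise over three replicate slides.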 As to conditions: fluorescence 635 nm, higher = more signal.
Test [8] addresses Concanavalin-A (Canavalia ensiformis) (UniProt P02866). The experiment in a line: compounds binding concanavalin A lectin – biochemical, small-molecule microarray, Alexa647 label, 635 nm, artefact control for SMM control protein annotation, primary screen (AID 1127).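 Further: z combines 667 nm emission intensity with signal-to-noise across three replicate slides.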 Particulars: ConA-A647 binding fluorescence, higher = more signal.
Test [9] in a line: compounds binding Alexa647 anti-His antibody – biochemical, small-molecule microarray, 635 nm fluorescence, artefact control for SMM control protein annotation, primary screen (AID 1128).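 Further: score merges feature fluorescence with signal-to-noise for each printed compound spot.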 As to conditions: higher = more signal.
Test [10] concerns Human papillomavirus type 1a E7 protein (residues 1-88). Description: HPV1a E7 small-molecule binders, primary screen, biochemical, small-molecule microarray, residues 1-88, 635 nm (AID 1129). Particulars: small-molecule microarray binding, fluorescence 635 nm; higher = more signal.
Test [11] has as its target Focal adhesion kinase 1 (Homo sapiens) (UniProt Q05397). Description: PTK2 protein binding on printed compound slides – biochemical, small-molecule microarray, 635/667 nm fluorescence, BSA, DTT, primary screen (AID 1130).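 Further: composite of spot emission at 667 nm and signal to noise over triplicate slides.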 Particulars: 635 nm fluorescence, higher = more signal.
The test system of test [12] is Fibrinogen (Alexa647-labelled). Description: Alexa647-fibrinogen binding to printed small molecules – biochemical, small-molecule microarray, 635/667 nm fluorescence, artefact control for SMM control-protein annotation, profiling panel (AID 1131).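 Further: z-score merges 667 nm fluorescence with per-spot signal-to-noise over triplicate slides.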 Particulars: fibrinogen-A647 binding fluorescence, higher = more signal.
In test [13] the target is Follistatin (Homo sapiens) (UniProt P19883). Description: FST protein binding to printed compounds – biochemical, small-molecule microarray, 635/667 nm fluorescence, primary screen (AID 1132). As to conditions: 635 nm fluorescence, higher = more signal.
Test [14] has as its target Fibroblast growth factor 2 (Homo sapiens) (UniProt P09038). Description: basic fibroblast growth factor binding to printed compounds – biochemical, small-molecule microarray, 635/667 nm fluorescence, primary screen (AID 1133). As to conditions: FGF2, fluorescence 635/667, higher = more signal.
A short description of test [15]: JC-1 mitochondrial potential readout, lung cancer cells – cell-based, A549, JC-1 fluorescence, basal, 24 h, 100 nL, profiling panel (AID 1138).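 Further: A549 lung adenocarcinoma cells under basal conditions with no added stimulus; test concentration not given here.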 Particulars: higher = more signal.
The subject of the next test is Lefty1. The experiment in a line: Lefty1 protein binding to printed compounds – biochemical, small-molecule microarray, 635/667 nm fluorescence, primary screen (AID 1139). As to conditions: fluorescence 635/667, higher = more signal.
Test [16] deals with wheat germ agglutinin (Triticum aestivum), Alexa647-labelled. Description: Alexa647-WGA lectin binding to printed small molecules – biochemical, small-molecule microarray, 635/667 nm fluorescence, artefact control for SMM control-protein annotation, profiling panel (AID 1140).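 Further: score merges 667 nm feature emission with signal to noise over triplicate slides.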 As to conditions: WGA-A647 binding, 635 nm fluorescence, higher = more signal.
Test [17] has as its target Luciferin 4-monooxygenase (Photinus pyralis) (UniProt P08659). Description: inhibition of purified Photinus pyralis luciferase – biochemical, luminescence, purified enzyme, 2006 set, primary screen (AID 1141).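 Further: cell-free assay with purified firefly luciferase at 100 ng per well in PBS; test concentration not given here.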 Particulars: purified firefly luciferase, SteadyGlo luminescence, 30 min; higher = more signal, called active from +8 up or from −8 down.

Active and inactive are the calls of the source.

Sequence of Follistatin (Homo sapiens) (P19883 whole entry, looked up): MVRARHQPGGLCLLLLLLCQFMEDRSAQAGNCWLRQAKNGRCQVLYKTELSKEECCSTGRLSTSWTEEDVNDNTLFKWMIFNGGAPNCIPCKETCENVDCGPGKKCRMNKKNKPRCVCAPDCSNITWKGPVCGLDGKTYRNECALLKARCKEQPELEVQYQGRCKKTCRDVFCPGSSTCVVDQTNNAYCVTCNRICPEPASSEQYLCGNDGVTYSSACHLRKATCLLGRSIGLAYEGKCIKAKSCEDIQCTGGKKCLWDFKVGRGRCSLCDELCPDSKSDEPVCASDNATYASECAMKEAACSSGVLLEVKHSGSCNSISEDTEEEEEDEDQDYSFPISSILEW
Sequence of Luciferin 4-monooxygenase (Photinus pyralis) (P08659 whole entry, looked up): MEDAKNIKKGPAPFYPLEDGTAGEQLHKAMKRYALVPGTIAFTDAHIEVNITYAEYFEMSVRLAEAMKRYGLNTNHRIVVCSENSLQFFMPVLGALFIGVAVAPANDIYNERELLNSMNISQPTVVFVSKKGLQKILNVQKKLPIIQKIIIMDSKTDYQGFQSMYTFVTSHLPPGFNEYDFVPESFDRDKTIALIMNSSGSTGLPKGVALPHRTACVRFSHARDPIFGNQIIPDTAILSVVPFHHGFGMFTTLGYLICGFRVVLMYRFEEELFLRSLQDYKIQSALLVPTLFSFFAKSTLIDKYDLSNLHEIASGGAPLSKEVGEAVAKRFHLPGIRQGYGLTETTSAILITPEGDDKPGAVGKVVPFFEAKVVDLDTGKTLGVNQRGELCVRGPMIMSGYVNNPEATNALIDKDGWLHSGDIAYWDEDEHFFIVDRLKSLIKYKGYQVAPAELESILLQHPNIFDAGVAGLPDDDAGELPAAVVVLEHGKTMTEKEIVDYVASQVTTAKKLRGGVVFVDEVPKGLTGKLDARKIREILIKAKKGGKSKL
Sequence of Focal adhesion kinase 1 (Homo sapiens) (Q05397 whole entry, looked up): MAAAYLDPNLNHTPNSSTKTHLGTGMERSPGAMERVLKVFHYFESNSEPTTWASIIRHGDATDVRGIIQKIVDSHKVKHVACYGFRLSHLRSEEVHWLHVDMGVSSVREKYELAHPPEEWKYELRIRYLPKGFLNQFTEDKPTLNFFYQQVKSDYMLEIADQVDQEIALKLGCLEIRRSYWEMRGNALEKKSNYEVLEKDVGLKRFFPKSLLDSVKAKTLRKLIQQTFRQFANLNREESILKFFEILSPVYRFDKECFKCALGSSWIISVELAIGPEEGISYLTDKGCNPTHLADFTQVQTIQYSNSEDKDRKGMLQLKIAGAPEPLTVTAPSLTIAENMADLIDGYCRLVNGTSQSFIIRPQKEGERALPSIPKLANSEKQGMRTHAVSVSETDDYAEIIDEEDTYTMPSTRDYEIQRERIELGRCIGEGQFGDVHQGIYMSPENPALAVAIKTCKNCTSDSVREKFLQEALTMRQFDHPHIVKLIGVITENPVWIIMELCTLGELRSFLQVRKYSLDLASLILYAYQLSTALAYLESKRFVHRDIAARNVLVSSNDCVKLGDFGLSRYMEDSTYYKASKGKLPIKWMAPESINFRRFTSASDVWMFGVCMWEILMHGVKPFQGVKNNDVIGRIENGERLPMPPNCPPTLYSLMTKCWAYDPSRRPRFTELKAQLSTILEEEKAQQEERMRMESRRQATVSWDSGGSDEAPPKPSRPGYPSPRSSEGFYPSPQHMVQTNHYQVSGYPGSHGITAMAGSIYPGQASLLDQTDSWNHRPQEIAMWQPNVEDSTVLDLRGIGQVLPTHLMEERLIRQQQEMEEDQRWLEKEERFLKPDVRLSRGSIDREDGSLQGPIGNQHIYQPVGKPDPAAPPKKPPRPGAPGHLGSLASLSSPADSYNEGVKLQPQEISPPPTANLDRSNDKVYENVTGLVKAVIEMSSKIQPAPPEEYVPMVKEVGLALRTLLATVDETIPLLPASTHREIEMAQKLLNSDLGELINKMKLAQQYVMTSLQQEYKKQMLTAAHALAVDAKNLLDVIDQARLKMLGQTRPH
Sequence of Concanavalin-A (Canavalia ensiformis) (P02866 whole entry, looked up): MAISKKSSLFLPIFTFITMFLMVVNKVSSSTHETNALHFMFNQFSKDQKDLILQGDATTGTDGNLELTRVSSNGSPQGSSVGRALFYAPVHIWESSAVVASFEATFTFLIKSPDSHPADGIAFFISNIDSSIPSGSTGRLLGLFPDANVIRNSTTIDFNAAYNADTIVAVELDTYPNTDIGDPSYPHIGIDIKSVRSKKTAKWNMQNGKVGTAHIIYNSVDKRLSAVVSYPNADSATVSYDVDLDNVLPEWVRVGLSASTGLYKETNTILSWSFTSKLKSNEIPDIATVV
Sequence of Albumin (Bos taurus) (P02769 whole entry, looked up): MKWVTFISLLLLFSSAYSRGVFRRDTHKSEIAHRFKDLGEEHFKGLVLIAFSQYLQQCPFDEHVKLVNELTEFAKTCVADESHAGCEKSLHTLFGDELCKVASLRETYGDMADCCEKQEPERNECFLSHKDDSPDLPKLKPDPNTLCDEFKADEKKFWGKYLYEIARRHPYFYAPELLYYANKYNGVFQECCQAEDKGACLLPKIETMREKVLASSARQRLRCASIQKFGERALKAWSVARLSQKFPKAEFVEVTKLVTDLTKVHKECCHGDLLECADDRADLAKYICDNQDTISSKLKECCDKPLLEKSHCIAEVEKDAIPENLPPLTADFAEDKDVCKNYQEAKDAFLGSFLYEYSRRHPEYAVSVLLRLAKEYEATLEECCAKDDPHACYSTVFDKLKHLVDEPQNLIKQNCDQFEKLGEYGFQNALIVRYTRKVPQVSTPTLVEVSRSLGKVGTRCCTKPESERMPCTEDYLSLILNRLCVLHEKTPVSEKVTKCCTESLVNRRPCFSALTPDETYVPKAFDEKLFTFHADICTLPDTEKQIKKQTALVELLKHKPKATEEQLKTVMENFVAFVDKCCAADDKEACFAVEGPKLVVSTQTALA
Sequence of Fibroblast growth factor 2 (Homo sapiens) (P09038 whole entry, looked up): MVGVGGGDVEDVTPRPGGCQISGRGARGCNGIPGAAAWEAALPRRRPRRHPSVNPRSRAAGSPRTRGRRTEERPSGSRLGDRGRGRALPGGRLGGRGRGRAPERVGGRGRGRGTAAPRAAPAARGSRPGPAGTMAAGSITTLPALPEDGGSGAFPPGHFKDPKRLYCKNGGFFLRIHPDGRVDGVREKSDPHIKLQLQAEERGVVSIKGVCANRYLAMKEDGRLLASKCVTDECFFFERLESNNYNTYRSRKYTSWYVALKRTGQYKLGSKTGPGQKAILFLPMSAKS

With `CCOC(=O)[C@H](Cc1ccccc1)NC(=O)CCC1CC(OC(=O)NCc2ccc3c(c2)OCO3)CC2(CCCC(COC(=O)NCCc3ccc(Cl)cc3)O2)O1` (stereo not given in full), the composite z-score is 0.581 in the test with Albumin (Bos taurus); 0.0591 in test [2]; -0.125 in [3]; 0.151 in [4]; 0.454 in test [5]; 0.0158 in [6]. Besides, the composite z-score in the test with Sam68 (KHDRBS1) was found to be 1.3; in test [7] it was 0.43; in test [8] it was 0.814; in test [9], 0.0231; in [10], 0.908; in test [11], 0.762. Besides, the composite z-score turned out to be 0.755 in [12]; 0.749 in test [13]; 0.303 in test [14]; 1.03 in the test with Lefty1; 0.335 in test [16]. Further, the composite Z-score in [1] is 0.264 (inactive). Further, the z-score in test [15] was 0.05; in [17] it was -0.144 (inactive).
With `COc1ccc(O[C@H]2C=C[C@@H](c3ccccc3)O[C@@H]2COC(=O)NCc2cccc3ccccc23)cc1`, the composite z-score in the test with Albumin (Bos taurus) is -0.194; in [2] it was -0.191; in test [3], -0.159; in test [4] it was -0.219; in test [5] it was -0.146; in [6], -0.0544. Further, the composite z-score is -0.0446 in the test with Sam68 (KHDRBS1); 0.281 in [7]; 0.335 in [8]; -0.816 in test [9]; -0.406 in test [10]; -0.235 in test [11]. For the same compound, the composite z-score was -0.138 in test [12]; -0.0584 in [13]; 0.353 in [14]; 0.0182 with Lefty1; -0.317 in test [16]. For the same compound, in [1], the composite Z-score is -0.341 (inactive). Further, the z-score in test [15] is 1.07; in test [17], 0.441 (inactive).
For the compound `CO[C@@H]1C=CCC(=O)N[C@@H](C)C(=O)OC[C@@H](OC)[C@H](C)C=CCC(=O)OC[C@H]1C`, the composite z-score was -1.01 with Albumin (Bos taurus); -0.0967 in [2]; -0.123 in test [3]; -0.689 in test [4]; -1.2 in [5]; 0.0645 in test [6]. The composite z-score in the test on Sam68 (KHDRBS1) was 0.451; in test [7] it was 1.49; in test [8] it was -1.09; in [9] it was 0.207; in test [10], -0.724; in [11], -0.397. Also, the composite z-score in test [12] was -0.556; in [13] it was 1.39; in test [14], 0.615; in the test on Lefty1 it was 1.59; in [16], -0.87. The composite Z-score in test [1] is 0.914 (inactive). Moreover, the z-score was 1.04 in test [15] and -0.461 (inactive) in test [17].
For the compound `CCOC(=O)[C@H](Cc1ccccc1)NC(=O)CCC1CC(OC(=O)NCCc2ccc(F)cc2)CC2(CCCC(COC(=O)NCCC(C)C)O2)O1` (stereo not given in full), the composite z-score in the test with Albumin (Bos taurus) was 0.508; in test [2] it was 0.0939; in [3], -0.114; in test [4] it was 0.28; in [5], 1.17; in test [6], -0.0236. Further, the composite z-score with Sam68 (KHDRBS1) stood at 1.31; in test [7] it was 0.0858; in [8], 0.831; in test [9], 1.05; in [10] it was 1.12; in test [11], 0.156. For the same compound, the composite z-score in [12] was 0.871; in test [13] it was 0.967; in test [14], 1.02; in the test with Lefty1 it was 0.743; in [16] it was 0.381. In addition, in test [1], the composite Z-score is 1.05 (inactive). In addition, the z-score in test [15] was 0.833; in [17] it was 0.553 (inactive).
`COC(=O)[C@H](C)NC(=O)CCC1CC(OC(=O)NCc2cccc3ccccc23)CC2(CCCC(COC(=O)NCc3cccc(C(F)(F)F)c3)O2)O1` (stereo not given in full): the composite z-score with Albumin (Bos taurus) is 0.845; in [2], 0.106; in [3], -0.0846; in test [4] it was 0.15; in [5], 1.78; in test [6], 0.0331. Moreover, the composite z-score amounted to 1.31 with Sam68 (KHDRBS1); 0.293 in [7]; 1.12 in test [8]; 1.12 in [9]; 0.818 in test [10]; 0.0625 in test [11]. For the same compound, the composite z-score in [12] was 0.83; in test [13], 0.928; in test [14], 0.657; in the test with Lefty1, 0.526; in test [16] it was 0.48. Further, in test [1], the composite Z-score is 0.15 (inactive). The z-score in test [15] was 1.43; in test [17], -0.552 (inactive).
